Compounds without any hit were thinned out: in the full panel of roughly 83,000, 20% have a hit.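 Single-concentration screen, 48 h exposure, 96-well plates. Endpoint: percent growth. Below 10 = active.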 The source made the active and inactive calls.
Assays:
Test in all cases: NCI-60 one-dose screen, 48 h (100 = growth as untreated, 0 = no growth, -100 = all killed)
Conditions in all cases: 10 µM
[1] = test system: NCI-H23 lung
[2] = test system: NCI-H226 lung
[3] = test system: NCI-H322M lung
[4] = test system: HOP-62 NSCLC
[5] = test system: NCI-H460 lung
[6] = test system: HOP-92 NSCLC
[7] = test system: A549/ATCC NSCLC
[8] = test system: 786-0 renal
[9] = test system: COLO 205 colon
[10] = test system: NCI-H522 lung

Measured: growth

O=C1OC(c2ccc(F)cc2)CC1CN1CCOCC1 (stereo unspecified)
inactive: [1] 98.8% | [2] 107% | [3] 102% | [4] 101% | [5] 108% | [6] 94.5% | [7] 100% | [8] 105% | [9] 93.1%

Nc1ccc(N)c([N+](=O)[O-])c1
inactive: [1] 103% | [2] 94.1% | [3] 101% | [4] 111% | [5] 96% | [6] 109% | [10] 86.4% | [8] 118% | [9] 112%

Nc1ccc(N=Nc2ccc(S(=O)(=O)O)cc2)c2ccccc12
inactive: [1] 86.2% | [2] 87% | [3] 91.8% | [4] 63.7% | [5] 94.8% | [6] 76.9% | [10] 95.7% | [8] 106% | [9] 90.7%

OC1CCCc2ccccc21 (stereo unspecified)
inactive: [1] 104% | [2] 104% | [3] 89.6% | [4] 104% | [5] 101% | [6] 112% | [7] 51.3% | [8] 103% | [9] 115%

O=[N+]([O-])c1ccc(CO)cc1
inactive: [1] 104% | [2] 98.4% | [3] 98.9% | [4] 90.8% | [5] 98.7% | [6] 110% | [10] 104% | [8] 94.4% | [9] 109%

CC1CC(O)CC(C)(C)C1 (stereo unspecified)
inactive: [1] 98.4% | [2] 106% | [3] 98.2% | [4] 97.9% | [5] 106% | [6] 96.5% | [7] 97.3% | [8] 107% | [9] 102%

C[C@]12CC[C@@H]3c4ccc(OCC(=O)O)cc4CC[C@H]3[C@@H]1CCC2=O
inactive: [1] 94.2% | [2] 95.7% | [3] 98% | [4] 75% | [5] 101% | [6] 92.1% | [7] 93.3% | [8] 102% | [9] 105%

CCN=c1cc2sc3cc(NCC)c(C)cc3nc-2cc1C
active: [1] 5.46% | [5] 1.61% | [7] -40.3% | [9] -25.8%
inactive: [2] 64.2% | [3] 27.3% | [4] 29.4% | [6] 16.3% | [8] 46.3%

CCOC(=O)/C(C#N)=C/c1cccc(C)c1
inactive: [1] 99.5% | [2] 109% | [3] 95% | [4] 101% | [5] 103% | [6] 83.8% | [7] 95.5% | [8] 98.3% | [9] 119%

CC(=O)OCC1CCCO1 (stereo unspecified)
inactive: [1] 106% | [2] 100% | [3] 98.7% | [4] 95.1% | [5] 91.5% | [6] 97.4% | [10] 91% | [8] 93.5% | [9] 102%

C=CCNc1nnc(C)s1
inactive: [1] 98.1% | [2] 99.8% | [3] 96.7% | [4] 98.8% | [5] 115% | [6] 83% | [7] 116% | [8] 94.9% | [9] 122%

Cc1cc(C(O)(c2ccc(Nc3ccccc3)cc2)c2ccc(Nc3ccc(S(=O)(=O)O)cc3)cc2)ccc1N (stereo unspecified)
active: [1] 8.07% | [5] -39.3% | [6] -23.8% | [10] -45.8% | [8] -1.27% | [9] -71%
inactive: [2] 28.9% | [3] 25% | [4] 53.5%

O=c1[nH]c(O)c(/C=C2/C=Nc3ccccc32)[nH]1
inactive: [1] 101% | [2] 92.1% | [3] 107% | [4] 99.4% | [5] 99.3% | [6] 84.5% | [7] 91.3% | [8] 107% | [9] 101%

Nc1ccc(NC(=O)c2cccc(N)c2)cc1
inactive: [1] 96.7% | [2] 99.1% | [3] 95.2% | [4] 86.5% | [5] 101% | [6] 81.1% | [7] 47.6% | [8] 101% | [9] 114%

CC(C(=O)O)(C1CCCCC1)C1(O)CCCCC1 (stereo unspecified)
inactive: [1] 103% | [2] 102% | [3] 101% | [4] 96.4% | [5] 105% | [6] 104% | [7] 106% | [8] 98.9% | [9] 104%

COc1ccccc1N1CCN(C(=S)Nc2ccccc2)CC1
inactive: [1] 92.8% | [2] 99.4% | [3] 93.2% | [4] 89.7% | [5] 102% | [6] 80.9% | [7] 99.7% | [8] 96.3% | [9] 97.4%

C[N+](C)(C)C(=O)c1ccccc1
inactive: [1] 99.5% | [2] 102% | [3] 118% | [4] 101% | [5] 119% | [6] 102% | [7] 101% | [8] 109% | [9] 109%

CN(C)c1ccc(CNC(C(=O)c2ccccc2)c2ccccc2)cc1 (stereo unspecified)
inactive: [1] 98.5% | [2] 101% | [3] 92.8% | [4] 75.5% | [5] 110% | [6] 78.9% | [10] 85.4% | [8] 109% | [9] 113%

O=C1C[C@H](c2ccccc2)[C@H](c2ccccc2)C1
inactive: [1] 102% | [2] 97.6% | [3] 99.7% | [4] 98.5% | [5] 112% | [6] 70.9% | [10] 79% | [8] 101% | [9] 113%

O=C(OCC(O)C1OC(c2ccccc2)OC(COC(=O)c2ccccc2)C1O)c1ccccc1 (stereo unspecified)
inactive: [1] 111% | [2] 99.6% | [3] 109% | [4] 99% | [5] 104% | [6] 89.8% | [7] 94.8% | [8] 111% | [9] 99.9%

O=C(Nc1ccccc1C(=O)NCC1CC1)c1cccs1
inactive: [1] 109% | [2] 88.1% | [3] 126% | [4] 103% | [5] 105% | [6] 71.6% | [7] 102% | [8] 101% | [9] 116%

O=C(NCc1ccco1)Nc1c(Cl)cc(Cl)cc1Cl
inactive: [1] 104% | [2] 99.6% | [3] 106% | [4] 97.3% | [5] 103% | [6] 79.6% | [7] 102% | [8] 97.2% | [9] 107%

OC(c1ccccn1)C(O)c1ccccn1 (stereo unspecified)
inactive: [1] 97.5% | [2] 110% | [3] 96.8% | [4] 104% | [5] 114% | [6] 98.9% | [7] 95.3% | [8] 99.5% | [9] 105%

COc1ccc(/C(C#N)=C2C=C/C(=N/O)c3ccccc3\2)cc1
active: [5] 3.48% | [9] -73%
inactive: [1] 27.7% | [2] 36% | [3] 48.5% | [4] 35.3% | [6] 13.3% | [7] 11.8% | [8] 16.8%

O=C(Cc1ccc(OCc2ccccc2)cc1)NCc1ccc2c(c1)OCO2
inactive: [1] 78.3% | [2] 99.6% | [3] 80.8% | [4] 77.9% | [5] 28.7% | [6] 86.8% | [7] 58.2% | [8] 88.7% | [9] 85.5%

C=CC[N+](C)(C)C
inactive: [1] 103% | [2] 93.6% | [3] 108% | [4] 107% | [5] 104% | [6] 86% | [7] 100% | [8] 102% | [9] 120%

O=S(=O)(O)c1ccc(O)c2ccccc12
inactive: [1] 93.4% | [2] 102% | [3] 110% | [4] 107% | [5] 115% | [6] 98.8% | [7] 118% | [8] 101% | [9] 121%

CN(C)c1ccc2nc3ccc(=N)cc-3sc2c1
inactive: [1] 14.7% | [2] 77.1% | [3] 85.4% | [4] 54.4% | [5] 56.7% | [10] 14.7% | [7] 13.6% | [8] 66.2%

CCCCC1(CC)COC(CCC)OC1 (stereo unspecified)
inactive: [1] 111% | [2] 98% | [3] 117% | [4] 95.9% | [5] 115% | [6] 79.7% | [7] 103% | [9] 114%

c1cc[n+](C2c3ccccc3C([n+]3ccccc3)c3ccccc32)cc1 (stereo unspecified)
inactive: [1] 65.2% | [2] 49.6% | [3] 84.8% | [4] 37.8% | [5] 98.8% | [6] 20.6% | [7] 78.5% | [8] 50% | [9] 30.8%

Nc1ncnc2[nH]ncc12
inactive: [1] 17.7% | [2] 34.8% | [4] 20.9% | [5] 12.3% | [7] 23% | [9] 10.8%
active: [3] 0.523% | [6] -21.4%

— PubChem BioAssay (NCI)
